Source: PubChem BioAssay
Calls of active or inactive are those of the source.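 The calls were made as follows: active = viability at or under a set limit in both replicates, limit being median viability minus 3 SD (cut at about 48% in these data, passing the limit was not always enough); inconclusive = at or under the limit in just one replicate; inactive = at or above the limit in both replicates.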

Experiment: H69AR cell proliferation blockers – human, duplicate replicates, primary screen (AID 580);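 also: 100% = mean luminescence of untreated wells and 0% = no signal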
Details: H69AR lung tumor cells viability, ATP luminescence, 72 h; at 10 µM; active compounds read low

| Structure (SMILES) | viability |
| --- | --- |
| CCOc1ccc2nc(SCC(=O)Nc3ncccn3)[nH]c2c1 | 105% (inactive) |
| O=C(NCc1ccccn1)c1cc(-n2cnnc2)ccc1Cl | 101% (inactive) |
| OCC(O)CN1CCN(c2ccccc2)CC1 (stereo not given) | 92.9% (inactive) |
| CCCc1cc(=O)[nH]c(Nc2ccc(OC)c(Cl)c2)n1 | 70.6% (inactive) |
| O=C(O)c1ccc(CSc2ncn[nH]2)cc1 | 94.4% (inactive) |
| O=C(NCc1ccc2c(c1)OCO2)C1CCC(CNS(=O)(=O)c2ccccc2)CC1 (stereo not given) | 92.2% (inactive) |
| NC(CO)C(=O)NNCc1ccc(O)c(O)c1O (stereo not given) | 98.7% (inactive) |
| CCCCCc1nnc(NC(=O)Cc2cccs2)s1 | 102% (inactive) |
| O=C(NCCN1CCOCC1)c1ccc(CS(=O)(=O)Cc2ccccc2F)o1 | 108% (inactive) |
| CC1(C2(O)CC(c3ccccc3)ON2)CCCCC1 (stereo not given) | 84.1% (inactive) |
| CCOC(=O)N1CCC(n2c(=S)[nH]c3cc(OC)c(OC)cc3c2=O)CC1 | 57.1% (inactive) |
| O=S(=O)(NCc1cn2ccccc2n1)c1cc(F)ccc1F | 96.6% (inactive) |
| O=C(CCNNC(=O)c1ccncc1)NCc1ccccc1 | 93.5% (inactive) |
| CC(OC(=O)c1ccco1)C(=O)NCc1cccs1 (stereo not given) | 97.4% (inactive) |
| C(=N/n1c2ccccc2c2ccccc21)/c1ccco1 | 86.5% (inactive) |
| CCCCC[C@H](O)/C=C/C1=C(CCCCCCC(=O)O)C(=O)CC1 | 92.5% (inactive) |
| CCOC(=O)C1CCN(C(=O)COc2ccc(S(=O)(=O)NC(C)C)cc2Cl)CC1 | 90.4% (inactive) |
| Nn1c(SCC(=O)NC2CCCCC2)nnc1-c1ccc(Cl)cc1 | 91.6% (inactive) |
| Cc1nnc(C)c2c(C)n(Cc3ccc4c(c3)OCO4)c(C)c12 | 80.9% (inactive) |
| CCOC(=O)c1cc(-c2ccccc2)sc1N | 81.3% (inactive) |

| Structure (SMILES) | viability |
| --- | --- |
| O=C(Nc1nc(-c2cccs2)cs1)c1cccc(S(=O)(=O)N2CCCCC2)c1 | 66.8% (inactive) |
| c1cc2c(cc1Cn1cnnn1)OCO2 | 105% (inactive) |
| Cc1cc(C)cc(NC(=O)CN(C)S(=O)(=O)c2cnc[nH]2)c1 | 100% (inactive) |
| CC(=O)[C@@]1(O)CC[C@H]2[C@@H]3C[C@H](C)C4=CC(=O)C=C[C@]4(C)[C@@]3(F)[C@@H](O)C[C@@]21C | 93.2% (inactive) |
| O=S(=O)(Nn1cnnc1)c1ccccc1Cl | 89.3% (inactive) |
| CNC(=O)NCCN1CCCC1=O | 102% (inactive) |
| CC(=O)c1ccccc1NS(=O)(=O)c1c(C)nn(-c2ccccc2)c1C | 88.3% (inactive) |
| Cc1onc(-c2c(F)cccc2Cl)c1C(=O)Nc1nc2c(s1)CCCC2 | 77.3% (inactive) |
| Cc1nc2ccc(S(=O)(=O)NCC(=O)N3CCCCC3)cc2s1 | 87.4% (inactive) |
| CCN1CCN(C(=O)N[C@@H](C(=O)N[C@@H]2C(=O)N3[C@@H]2SC(C)(C)[C@@H]3C(=O)O)c2ccccc2)C(=O)C1=O | 91.5% (inactive) |
| COc1ccc2cnn(-c3ccccc3C)c(=O)c2c1OC | 106% (inactive) |
| Cc1ccc(S(=O)(=O)N2CCN(C(=O)CSc3nc4ccccc4c(=O)[nH]3)CC2)c(C)c1 | 85.1% (inactive) |
| C=CCN1C(=O)CS/C1=N/c1nccs1 | 98.4% (inactive) |
| CCCC(=O)Nc1ccc(C(=O)O)cc1NC(=O)CCC | 96.3% (inactive) |
| CCCC(=O)Nc1cnc(NC(=O)c2cccc(F)c2)cc1C | 88.7% (inactive) |
| Cc1cc(C)n2nc(SCC(=O)N(C)Cc3ccccc3)nc2n1 | 81.7% (inactive) |
| CCc1[nH]nc2c1C1(CCN(C(=O)OCc3ccccc3)CC1)C(C#N)=C(N)O2 | 85.2% (inactive) |
| CCOc1ccc(N2CC(C(=O)NCCc3ccc(OC)c(OC)c3)CC2=O)cc1 (stereo not given) | 94.5% (inactive) |
| O=C(COC(=O)CCC1CCCC1)Nc1ccc(Cl)cn1 | 98.6% (inactive) |
| c1ccc(-c2oc3ncnc(NCCN4CCOCC4)c3c2-c2ccccc2)cc1 | 73.3% (inactive) |
